Anthrax LF inh2: blocks Bacillus anthracis lethal factor protease. P15917. multiplex microsphere protease cleavage assay, LF. inhibition, % at 10 µM. 0.12% of 360,000 active. AID 588501; further: plate controls were buffer without enzyme for full effect and enzyme alone for no effect
Target sequence (P15917 whole entry, looked up): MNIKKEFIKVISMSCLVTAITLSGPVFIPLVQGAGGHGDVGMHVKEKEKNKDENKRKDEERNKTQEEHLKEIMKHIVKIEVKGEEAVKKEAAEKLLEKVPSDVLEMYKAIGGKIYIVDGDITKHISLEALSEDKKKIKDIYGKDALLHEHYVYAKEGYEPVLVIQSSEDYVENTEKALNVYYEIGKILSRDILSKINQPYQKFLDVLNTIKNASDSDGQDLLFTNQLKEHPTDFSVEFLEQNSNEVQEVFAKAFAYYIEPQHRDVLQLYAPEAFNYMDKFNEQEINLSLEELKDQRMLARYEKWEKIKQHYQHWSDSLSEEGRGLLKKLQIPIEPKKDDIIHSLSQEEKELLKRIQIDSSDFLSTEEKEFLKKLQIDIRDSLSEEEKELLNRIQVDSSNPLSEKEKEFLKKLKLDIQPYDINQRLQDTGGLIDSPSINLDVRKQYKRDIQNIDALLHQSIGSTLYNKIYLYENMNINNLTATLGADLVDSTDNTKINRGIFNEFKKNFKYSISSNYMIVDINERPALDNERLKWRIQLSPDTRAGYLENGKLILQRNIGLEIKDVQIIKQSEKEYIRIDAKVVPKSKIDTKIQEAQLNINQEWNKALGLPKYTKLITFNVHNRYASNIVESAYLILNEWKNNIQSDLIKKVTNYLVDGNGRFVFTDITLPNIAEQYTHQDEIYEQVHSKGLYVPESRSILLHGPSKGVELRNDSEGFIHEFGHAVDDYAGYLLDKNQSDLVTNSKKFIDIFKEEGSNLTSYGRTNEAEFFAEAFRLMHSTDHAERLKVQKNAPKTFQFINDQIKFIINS
Autofluor counter: counter-screen for toxin protease inhibitors: compound fluorescence; 3.1% of 360,000 active; fluorescence intensity (no concentration beside the values); compound autofluorescence counterscreen, microsphere flow cytometry; stronger effect = higher value; in the data active means fluorescence intensity above about 16000; inconclusive means no clear call, values can overlap the other calls
BoNT A protease: BoNT A light chain protease inhibition; inhibition, % at 10 µM; multiplex microsphere protease substrate cleavage, flow cytometry; 0.17% of 360,000 active; further: plate controls were buffer without enzyme for full effect and enzyme alone for no effect
BoNT F protease: BoNT F light chain protease inhibition; Multiplex microsphere protease cleavage assay, flow cytometry; 0.22% of 360,000 active; inhibition, % at 10 µM; in the data active means inhibition above about 35%, passing the limit was not always enough; inconclusive means no clear call, values can overlap the other calls; further: plate controls were buffer without enzyme for full effect and enzyme alone for no effect
* = called active by the depositor. Only some compounds are listed: those with a hit (about 3.5% of all), similar ones and a draw of the others. Unless noted, no stated cut-off is given here; in the data, active means inhibition above about 30%; inconclusive means no clear call, values can overlap the other calls; inactive means below that.

Results for CCCCC(=O)Nc1ccc(NC(=O)c2ccc3c(c2)OCO3)cc1OC ?
Anthrax LF inh2: -4; Autofluor counter: 22707*; BoNT A protease: 2; BoNT F protease: 2

Results for CS(=O)(=O)N1N=C(c2ccc(Br)cc2)CC1c1ccc2c(c1)OCO2 (configuration not stated) ?
Anthrax LF inh2: 1; Autofluor counter: 25156*; BoNT A protease: 4; BoNT F protease: 3

What do the screens show for `CC(C)N1CCCC(C)(C(=O)Nc2nc3ccccc3n2C)C1` (configuration not stated)?
Anthrax LF inh2: 5; Autofluor counter: 3448; BoNT A protease: 0; BoNT F protease: 2

What do the screens show for `COc1ccccc1NC(=O)Nc1ccc(Br)cn1`?
Anthrax LF inh2: -2; Autofluor counter: 2341; BoNT A protease: 0; BoNT F protease: -2

How did CCn1c(CCNC(=O)c2cccs2)nnc1SCC(=O)NC1CCCCC1 do in these assays?
Anthrax LF inh2: -7; Autofluor counter: 21522*; BoNT A protease: inconclusive; BoNT F protease: 4

Results for O=c1[nH]c2cc3c(cc2cc1C(c1nnnn1Cc1ccccc1)N1CCN2CCCC2C1)OCCO3 (configuration not stated) ?
Anthrax LF inh2: 5; Autofluor counter: 9350; BoNT A protease: 7; BoNT F protease: 1

What do the screens show for `CC(/C=N/Nc1nnc(C)c(=O)[nH]1)=C\c1ccccc1`?
Anthrax LF inh2: -2; Autofluor counter: 10429; BoNT A protease: 0; BoNT F protease: 2

How did COCc1ccc(CN2CCC(n3nccc3NC(=O)c3ccc4c(c3)OCO4)CC2)o1 do in these assays?
Anthrax LF inh2: -3; Autofluor counter: 3482; BoNT A protease: 0; BoNT F protease: -1

How did Cc1ccc(-c2noc(CCCN3C(=O)c4ccccc4C3=O)n2)cc1 do in these assays?
Anthrax LF inh2: -4; Autofluor counter: inconclusive; BoNT A protease: 2; BoNT F protease: -6

Results for CCOC(=O)c1c(C)c(C(=O)NCc2ccccc2OC)c(C)n1C ?
Anthrax LF inh2: 1; Autofluor counter: 22066*; BoNT A protease: -5; BoNT F protease: -6

How did CC(=O)Nc1ccc(CN2CCN(c3cccc(C(F)(F)F)c3)CC2)cc1 do in these assays?
Anthrax LF inh2: -2; Autofluor counter: 17158*; BoNT A protease: -2; BoNT F protease: -3

Results for CSc1sc(-c2n[nH]c(=S)n2C)c2c1C=CCC2 ?
Anthrax LF inh2: 9; Autofluor counter: 4390; BoNT A protease: inconclusive; BoNT F protease: inconclusive

Results for O=C1NC[C@H](Cc2ccc(O)cc2)N(C[C@@H]2CCCN2C[C@H](Cc2ccccc2)N2C[C@H](Cc3ccc(O)cc3)N(CC3CCCCCC3)C(=O)C2=O)C1=O ?
Anthrax LF inh2: -3; Autofluor counter: 6054; BoNT A protease: 1; BoNT F protease: -10

How did Cc1ccc(C(C)C)cc1OCC(=O)N1CCN(C(=O)c2ccco2)CC1 do in these assays?
Anthrax LF inh2: 12; Autofluor counter: 5872; BoNT A protease: 2; BoNT F protease: 15

How did CCSc1ccccc1C(=O)N1CCN(Cc2ccc3c(c2)OCO3)CC1 do in these assays?
Anthrax LF inh2: -9; Autofluor counter: 22336*; BoNT A protease: 3; BoNT F protease: 0

How did COc1ccc(N2CCN(C(=O)c3ccc(CS(=O)(=O)c4ccc(OC)cc4)o3)CC2)cc1 do in these assays?
Anthrax LF inh2: -3; Autofluor counter: 5212; BoNT A protease: 0; BoNT F protease: -1

How did Cc1ccc(Cc2c(-c3cccc(Br)c3)nc3ccc(Br)cn23)cc1 do in these assays?
Anthrax LF inh2: 8; Autofluor counter: 7714; BoNT A protease: 9; BoNT F protease: 0

How did O=C(Nc1cccc(C(F)(F)F)c1)N1CCN(C(=O)Nc2cccc(C(F)(F)F)c2)CC1 do in these assays?
Anthrax LF inh2: 0; Autofluor counter: 22460*; BoNT A protease: -2; BoNT F protease: -3

What do the screens show for `Cc1ccc(N2CCN(S(=O)(=O)c3ccc4c(c3)n(C)c(=O)c(=O)n4C)CC2C)cc1` (configuration not stated)?
Anthrax LF inh2: 2; Autofluor counter: 9801; BoNT A protease: -2; BoNT F protease: -6

What do the screens show for `CC1CCN(C(=O)C2c3ccccc3C(=O)N3CCc4ccccc4C23)CC1` (configuration not stated)?
Anthrax LF inh2: 0; Autofluor counter: 22497*; BoNT A protease: 3; BoNT F protease: 1

What do the screens show for `O=C1C2C3C=CC(C2C(=O)N1CCCO)C1C2C(=O)N(CCCO)C(=O)C2C31` (configuration not stated)?
Anthrax LF inh2: 1; Autofluor counter: 21305*; BoNT A protease: -3; BoNT F protease: -2

How did NC(c1ccccc1)c1csc(Nc2ccc(C(F)(F)F)cn2)n1 (configuration not stated) do in these assays?
Anthrax LF inh2: -6; Autofluor counter: 3429; BoNT A protease: -1; BoNT F protease: -13

What do the screens show for `CCOc1ccc(C(=O)Nc2nnc(C)s2)cc1OCC`?
Anthrax LF inh2: -5; Autofluor counter: 20767*; BoNT A protease: inconclusive; BoNT F protease: 4

What do the screens show for `Cc1nc(NC(=O)COC(=O)CCS(=O)(=O)c2ccccc2Cl)c(Cl)cc1Cl`?
Anthrax LF inh2: 2; Autofluor counter: 20461*; BoNT A protease: inconclusive; BoNT F protease: -1

Results for Cc1ccc(CNc2nc(C)nc3sc4c(c23)CCC4)cc1 ?
Anthrax LF inh2: -1; Autofluor counter: 17440*; BoNT A protease: inconclusive; BoNT F protease: -4

What do the screens show for `Cc1cc(NC(=O)c2c(F)cccc2F)n(-c2nc3ccccc3[nH]2)n1`?
Anthrax LF inh2: -3; Autofluor counter: 16824*; BoNT A protease: -3; BoNT F protease: -5

What do the screens show for `COC(=O)[C@]12CCCCC=C1N(Cc1ccc(Cl)cc1Cl)C(=O)[C@H](CC(=O)N1CCN(C(=O)c3ccco3)CC1)C2`?
Anthrax LF inh2: -3; Autofluor counter: 4279; BoNT A protease: 0; BoNT F protease: 2

What do the screens show for `COCCn1c(C)cc(/C=C(\C#N)C(=O)OCC(=O)N(C)c2c(N)n(Cc3ccccc3)c(=O)[nH]c2=O)c1C`?
Anthrax LF inh2: -1; Autofluor counter: 5143; BoNT A protease: -2; BoNT F protease: 2

How did Cc1sc2nc(C3CC3)nc(SCC(=O)N3CC(=O)Nc4ccccc43)c2c1C do in these assays?
Anthrax LF inh2: 1; Autofluor counter: 10986; BoNT A protease: 0; BoNT F protease: -8

What do the screens show for `Cc1occc1C(=O)N1CCC2(CC1)OCCO2`?
Anthrax LF inh2: -1; Autofluor counter: 23817*; BoNT A protease: inconclusive; BoNT F protease: -1

What do the screens show for `O=C(NCc1ccco1)c1sc(=S)n2c1[nH]c(=O)c1ccccc12`?
Anthrax LF inh2: 0; Autofluor counter: 22207*; BoNT A protease: inconclusive; BoNT F protease: 3

Results for Cc1ccc(S(=O)(=O)Cc2ccc(C(=O)NCc3ccc4c(c3)OCO4)o2)cc1 ?
Anthrax LF inh2: -2; Autofluor counter: 22168*; BoNT A protease: inconclusive; BoNT F protease: 2

What do the screens show for `Cc1ccc(S(=O)(=O)N2CCCCC2)cc1NC(=O)COC(=O)c1ccc(=O)[nH]c1`?
Anthrax LF inh2: -6; Autofluor counter: inconclusive; BoNT A protease: -2; BoNT F protease: 0

Results for CS(=O)(=O)c1ccc(Cl)c(NC(=O)c2cc(S(=O)(=O)N3CCOCC3)ccc2N2CCCC2)c1 ?
Anthrax LF inh2: 0; Autofluor counter: 4524; BoNT A protease: 0; BoNT F protease: 5

How did O=C(NCc1ccccc1)c1noc2c1CCCCC2 do in these assays?
Anthrax LF inh2: -2; Autofluor counter: 16329*; BoNT A protease: -1; BoNT F protease: -2

How did COc1ccc(C2=NOC(C(=O)NC(C)(C)C)C2)cc1 (configuration not stated) do in these assays?
Anthrax LF inh2: -2; Autofluor counter: 22564*; BoNT A protease: 1; BoNT F protease: 1

Results for COc1ccc(CCn2c(SCC(=O)Nc3cc(C)on3)nc3ccsc3c2=O)cc1OC ?
Anthrax LF inh2: -11; Autofluor counter: 19488*; BoNT A protease: 3; BoNT F protease: 5

Screening data deposited in PubChem by NMMLSC.
